These results are taken from PubChem BioAssay (NCATS).

Assay [1] can be described thus: Drug repurposing screens with cells derived from glioblastoma tumor samples (AID 1345199). For activity, negative = cell killing: % is set by controls: 0 for no effect and ±100 for the full control effect. Note: nearly all actives have a fitted effect of over 40% in size. Note: potency is the fitted concentration of half-maximal effect. The note with it: GBM patient neurospheres viability, ATP luminescence, 48 h. Put shortly: (§1)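 Four patient lines of CD133+ GBM neurospheres were screened at several concentrations; hits were retested in those lines plus three slower-growing GBM lines, using 48-hour treatment and ATP-based viability.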

The test system of another assay is astro (control astrocytes). Described as above. The note with it: viability, ATP luminescence, 48 h; series mostly up to 45.9 µM. The method in brief:
as §1

The target of assay [2] is Nuclear receptor subfamily 1 group I member 2 (Rattus norvegicus) (UniProt Q9R1A7). Nature of the assay: qHTS assay for small molecule activators of the rat pregnane X receptor (rPXR) signaling pathway (AID 651751; call rule not given here; note: 0% is about no effect). To be noted: rPXR reporter cells, luciferase (One-Glo), 24 h. In general terms: qHTS replaces the single test concentration by a dilution series.
Assay [3] is described as follows: qHTS assay for small molecule activators of the human pregnane X receptor (PXR) signaling pathway (AID 720659; call rule not given here; note: 0% is about no effect). The note with it: DPX-2 HepG2 CYP3A4-luciferase, 24 h; series mostly up to 92.3 µM.
Setting [4] is: at 45.9 µM (top of the series), tumour line B.
The mark [5] stands for this setting: at 45.9 µM (top of the series), tumour line D.
Where [6] appears, read: at 46.1 µM (top of the series), tumour line C.
The mark [7] stands for this setting: at 20 µM (top of the series), tumour line C.
The mark [8] stands for this setting: at 21.2 µM (top of the series), tumour line B.
[9] abbreviates: at 21.2 µM (top of the series), tumour line D.

Where “and” joins values, the source holds several entries; their conditions need not be identical. Equal values may be shown once. Values without a mark were called inactive. Records with an inconclusive call do not appear. Calls of active or inactive are those of the source. Unless noted, calls come from the whole dose curve; as a rule, active = well fitted inhibition curve with a large enough effect; inconclusive = small, poorly fitted or top-dose-only effect; inactive = flat fitted curve, though single readings scatter.

Nuclear receptor subfamily 1 group I member 2 (Rattus norvegicus), sequence (Q9R1A7 whole entry, looked up): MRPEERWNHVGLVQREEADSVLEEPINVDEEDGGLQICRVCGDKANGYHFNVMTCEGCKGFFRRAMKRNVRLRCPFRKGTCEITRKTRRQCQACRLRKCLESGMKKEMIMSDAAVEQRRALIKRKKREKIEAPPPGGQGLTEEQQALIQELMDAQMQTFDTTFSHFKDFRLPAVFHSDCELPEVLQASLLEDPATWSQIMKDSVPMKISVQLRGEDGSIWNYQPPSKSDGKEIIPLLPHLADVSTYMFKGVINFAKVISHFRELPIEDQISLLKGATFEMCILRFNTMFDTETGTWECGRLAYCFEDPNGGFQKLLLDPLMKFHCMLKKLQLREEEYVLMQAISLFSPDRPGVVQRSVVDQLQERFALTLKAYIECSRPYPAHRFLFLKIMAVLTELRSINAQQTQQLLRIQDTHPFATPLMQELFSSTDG

`O=C(O)CCCCC1CCSS1` (configuration not stated): the activity, negative = cell killing in assay [1] (setting [4]) was -9.35%; in assay [1] (setting [5]), -12.2%; in assay [1] (setting [6]) it was -7.1%. The outcome (in the assay on astro; in assay [3]) was inactive. For the same compound, the max response in assay [2] was -15% and -8.97%.
Turning to `Cc1cc(C)nc(NS(=O)(=O)c2ccc(N)cc2)n1`, the activity, negative = cell killing is -8.37% in assay [1] (setting [4]); -19.9% in assay [1] (at 46 µM (top of the series), tumour line A); -16.8% in assay [1] (setting [6]). The compound was called inactive in the assay on astro (control astrocytes). In assay [2], the max response is 4.51% and 0.319%.
With `COc1ccc(C(=O)NCc2ccc(OCCN(C)C)cc2)cc1OC`, the activity, negative = cell killing in assay [1] (setting [4]) is -21.3%; in assay [1] (setting [5]) it was -4.36%. In the assay on astro, the compound was called inactive.
Regarding `CCN1CC(CCN2CCOCC2)C(c2ccccc2)(c2ccccc2)C1=O` (configuration not stated), the activity, negative = cell killing in assay [1] (setting [4]) was -13.3%; in assay [1] (setting [5]), -11.4%; in assay [1] (setting [6]) it was -23.7%. Further, the call with astro was inactive.
With `CC1(c2ccccc2)OC(C(=O)O)=CC1=O` (configuration not stated), the figures for the activity, negative = cell killing in assay [1] (setting [4]), in assay [1] (setting [5]) and in assay [1] (setting [6]) were -1.24%, -9.61% and -15.9%, respectively. Also, the result in the assay on astro was inactive.
For the compound `O=c1[nH]c2cc(C(F)(F)F)c(N3CCOCC3)cc2n(CP(=O)(O)O)c1=O`, the activity, negative = cell killing was -1.62% in assay [1] (setting [4]), -2.48% in assay [1] (setting [5]) and -20.3% in assay [1] (setting [6]). Moreover, the result in the assay on astro was inactive.
For the compound `Cc1cc(OI)c(C(C)C)cc1-c1cc(C(C)C)c(OI)cc1C`, the activity, negative = cell killing in assay [1] (setting [4]) is -6.87%; in assay [1] (setting [5]) it was -13.4%; in assay [1] (setting [6]), 33.1%. Further, the result in the assay on astro was inactive.
As to `C[C@H]1COc2c(C3(N)CC3)c(F)cc3c(=O)c(C(=O)O)cn1c23`, the results for the activity, negative = cell killing in assay [1] (setting [4]) and in assay [1] (setting [6]) were -13.2% and -15.1%, respectively. Besides, the outcome in the assay on astro was inactive.
`CC(CN(C)C)C(C)(O)Cc1ccc(Cl)cc1` (configuration not stated): the activity, negative = cell killing in assay [1] (setting [4]) is -15.1%; in assay [1] (setting [6]), -8.21%. For the same compound, the Potency in assay [1] (tumour line A) was 20 µM (active). Besides, in the assay with astro, the outcome was inactive.
For the compound `CCCCCCCCCCCCCCCCN`, the activity, negative = cell killing in assay [1] (setting [4]) was -8.19%; in assay [1] (setting [5]), -19.2%; in assay [1] (setting [6]), -20.5%. In addition, the call with astro was inactive.
In the case of `O=C(O)C(S)C(S)C(=O)O` (configuration not stated), the result with astro was inactive.
`Cc1ccc(S(=O)(=O)NC(=O)NC2CCCCC2)cc1`: the activity, negative = cell killing in assay [1] (setting [4]) was -0.759%; in assay [1] (setting [5]) it was 4.18%; in assay [1] (setting [6]), -11.1%. In the assay on astro, the compound was called inactive.
With `Nc1ncnc(Nc2ccccc2)n1`, the activity, negative = cell killing was -14.8% in assay [1] (setting [4]), -23.1% in assay [1] (setting [5]) and -21.6% in assay [1] (setting [6]). Moreover, in the assay on astro, the compound was classed as inactive.
In the case of `O=C1c2cccc(O)c2C(=O)c2c(O)cccc21`, the activity, negative = cell killing in assay [1] (setting [6]) was -4.97%. The Potency in assay [1] (tumour line A) was 11.2 µM (active). Further, the compound was classed as inactive (in the assay on astro; in assay [3]). Besides, the max response in assay [2] was 4.48%.
On to `Cc1cc(=O)[nH]c(=S)[nH]1`, for which the activity, negative = cell killing in assay [1] (setting [4]) was -11.2%; in assay [1] (setting [5]), 2.62%; in assay [1] (setting [6]), -26.3%. Besides, the outcome (in the assay with astro; in assay [3]) was inactive. Further, the max response in assay [2] was -6.87%.
Turning to `CCCOC(=O)c1ccc(N)cc1`, the activity, negative = cell killing in assay [1] (setting [5]) was -16.4%. For the same compound, the Potency in assay [1] (tumour line C) is 25.9 µM (active). Further, the compound was classed as inactive in the assay on astro.
With `O=c1[nH]c(=O)n([C@H]2C[C@H](O)[C@@H](CO)O2)cc1I`, the activity, negative = cell killing was -27.4% in assay [1] (setting [7]); -17% in assay [1] (setting [8]); -18.1% in assay [1] (at 21.3 µM (top of the series), tumour line A). In the assay on astro, the compound was called inactive.
As for `O=C(O)Cc1ccc(CCNS(=O)(=O)c2ccc(Cl)cc2)cc1`, the activity, negative = cell killing in assay [1] (setting [4]) was -9.63%; in assay [1] (setting [5]), -6.01%. Besides, in the assay on astro, the outcome was inactive.
For `COC(=O)c1ccc(O)cc1`, the activity, negative = cell killing was -4.62% in assay [1] (setting [4]), -7.84% in assay [1] (setting [5]) and -1.97% in assay [1] (setting [6]). Moreover, the max response in assay [2] was -3.01%. For the same compound, in assay [3], the compound was classed as inactive.
For `NNc1nnc(NN)c2ccccc12`, the activity, negative = cell killing in assay [1] (setting [4]) is -9.47%; in assay [1] (setting [5]) it was -12.6%; in assay [1] (setting [6]) it was -17.6%. The compound was classed as inactive in the assay with astro.
With `CCCCCCCCCCCCCCCCCCO`, the figures for the activity, negative = cell killing in assay [1] (setting [4]), in assay [1] (setting [5]) and in assay [1] (setting [6]) were -13.2%, -6.74% and -1.06%, respectively. Besides, the outcome (in the assay on astro; in assay [3]) was inactive. For the same compound, the max response in assay [2] was 0.797%.
Turning to `CC[C@H](C)[C@H](N)C(=O)O`, the activity, negative = cell killing in assay [1] (setting [4]) was -7%; in assay [1] (setting [5]), 0.894%; in assay [1] (setting [6]) it was 2.32%. The compound was classed as inactive with astro.
In the case of `NCc1ccc(S(N)(=O)=O)cc1`, the activity, negative = cell killing was 8.51% in assay [1] (setting [7]), -1.96% in assay [1] (setting [8]) and -7.46% in assay [1] (setting [9]). The compound was classed as inactive in the assay with astro.
In the case of `OC(CCN1CCCC1)(c1ccccc1)C1CCCCC1` (configuration not stated), the activity, negative = cell killing was 3.06% in assay [1] (setting [7]), -6.65% in assay [1] (setting [8]) and -11.6% in assay [1] (setting [9]). The compound was called inactive in the assay with astro.
`COc1ccc(O)cc1`: the activity, negative = cell killing is -15% in assay [1] (setting [4]), -17.8% in assay [1] (setting [5]) and -24.9% in assay [1] (setting [6]). In addition, the call (with astro; in assay [3]) was inactive. The max response in assay [2] is -3%.
Take `CCOC(=O)[C@H](CCc1ccccc1)N[C@@H](C)C(=O)N1Cc2cc(OC)c(OC)cc2C[C@H]1C(=O)O`: the results for the activity, negative = cell killing in assay [1] (setting [4]), in assay [1] (setting [5]) and in assay [1] (setting [6]) were -9.77%, -6.92% and -6.4%, respectively. Further, in the assay on astro, the outcome was inactive.
With `O=C(OOC(=O)c1ccccc1)c1ccccc1`, the activity, negative = cell killing is -7.59% in assay [1] (setting [4]), -7.12% in assay [1] (setting [5]) and -4.84% in assay [1] (setting [6]). For the same compound, in assay [2], the max response was -0.865%. Further, the compound was called inactive in assay [3].
As for `CC[N+](CC)(CC(=O)Nc1c(C)cccc1C)Cc1ccccc1`, the activity, negative = cell killing in assay [1] (setting [4]) is -20.4%; in assay [1] (setting [5]) it was -18.5%; in assay [1] (setting [6]) it was -28%. The compound was classed as inactive (with astro; in assay [3]). The max response in assay [2] was 0.531%.
On to `O=C(O)CCCc1ccccc1`, for which the activity, negative = cell killing is -2.94% in assay [1] (setting [4]), -2.78% in assay [1] (setting [5]) and -9.45% in assay [1] (setting [6]). Also, the compound was classed as inactive in the assay with astro.
For the compound `NC(=O)c1ccc([N+](=O)[O-])cc1Cl`, the results for the activity, negative = cell killing in assay [1] (setting [4]), in assay [1] (setting [5]) and in assay [1] (setting [6]) were -9.49%, -5.61% and -36.6%, respectively. The compound was classed as inactive in the assay with astro.
